Laboratory results as given in PubChem BioAssay AID709 (SRMLSC, 2007).
In all, about 65,000 compounds went through this assay and about 3,600 (5.5%) were called active.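 Rule for the calls: active = at 10 µM, mean starting fluorescence two-fold or more over control wells; inactive = the rest.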 Only a selection was taken, and actives are over-represented in it overall.

Assay: intrinsic fluorescence of library compounds, ex339/em460 – biochemical, MLSMR library, data from DPM-DC assay, artefact control, profiling panel (AID 709);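 note: signal is the first read of a kinetic run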
Conditions: compound autofluorescence, ex339/em460 nm, NADH buffer; at 10 µM; active compounds read high; 1 = no-compound wells, NADH background

Fluorescence fold increase, active:
Cc1cc(NC(=O)c2cc(-c3cccs3)on2)nn1Cc1ccc(Cl)cc1 2.04
Cc1cccc(-n2ncc3c(N4CCc5ccccc54)ncnc32)c1 2.26
CCn1nc(NC(=O)c2ccco2)c2cc3ccc(C)cc3nc21 3.62
Cc1ccsc1-c1nc(CSCC(=O)NCCN2CCCC2)c(C)o1 2.22
CCOc1cc(NC(=O)c2ccco2)c(OCC)cc1NC(=O)COc1ccccc1 3.91
CCc1ccc(Nc2ncc3c(n2)CC(c2ccco2)CC3=O)cc1 (stereo unspecified) 2.39
CN(CCc1ccccn1)S(=O)(=O)c1ccc2c3c(cccc13)C(=O)N2 3.89
COc1cc2c(cc1NC(=O)CN1CCN(S(=O)(=O)c3ccc(F)cc3)CC1)oc1ccccc12 2.72
CCc1nc(Nc2ccc3nccnc3c2)c2oc3ccccc3c2n1 2.54
CCOC(=O)N1CCN(C(=O)c2nn(-c3ccc(C)cc3)c(=O)c3c2c2ccccc2n3C)CC1 2.21
Cc1ccc2c(c1)c1ncnc(N3CCc4ccccc4C3)c1n2C 3.33
CCOc1ccc(CCNC(=O)C2CCN(c3ccc(N4CCOCC4)nn3)CC2)cc1OCC 4.91
C=CCn1c(N)c(S(=O)(=O)c2cccs2)c2nc3ccccc3nc21 3.9
c1ccc2[nH]c(-c3nc4ccccc4[nH]3)nc2c1 2.21
CCOC(=O)N1CCN(C(=O)c2ccc3nc4cc(Cl)ccc4c(=O)n3c2)CC1 3.31
CCOc1ccccc1C1C(C(=O)OC)=CN(C)C=C1C(=O)OC 4.81
COC(=O)C1=CN(C)C=C(C(=O)OC)C1c1ccc(Cl)cc1Cl 2.14
CC(C)C(=O)N1CCN(c2nc(-c3ccccc3)c3c(c2C#N)CC(C)(C)OC3)CC1 2.34
CCOC(=O)c1[nH]c2ccc(OC)cc2c1NC(=O)CCN1CCN(Cc2ccccc2)CC1 2.37
COc1ccc(CC(=O)Nc2ccc(-c3nnc(-c4ccc(C)cc4)o3)cc2)cc1 2.89
CC(C)OCCCNc1ncnc2c1[nH]c1ccc(F)cc12 3.76

Fluorescence fold increase, inactive:
O=C(c1cccs1)N(C(=O)c1cccs1)c1ccccn1 1.09
Cc1nc(NC(=O)C23CCC(C)(C(=O)O2)C3(C)C)sc1C (stereo unspecified) 1.02
CCOC(=O)CC1=CC(=O)Nc2ccccc2N1 1.15
O=c1[nH]c(-c2cccs2)nc2ccccc12 1.17
C=C(C)c1cccc(C(C)(C)NC(=O)N2CCN(c3ncccn3)CC2)c1 1.1
Cc1ccc2c(c1)N(CCCC(=O)NCc1cccnc1)C(=O)CO2 1.1
Cc1ccc(C(c2nnnn2CS(=O)(=O)c2ccc(C)cc2)N2CCC(C(N)=O)CC2)cc1 (stereo unspecified) 1.03
Cc1c(C(=O)N2CCOCC2)[nH]c2ccc(OCc3ccccc3)cc12 1.13
Cc1ccccc1CN1CCN(CC(=O)NCc2ccccn2)C1=O 1.13
Cc1nc2nc(COc3ccccc3)[nH]n2c(=O)c1Cc1ccccc1 1.09
CCc1c(C)nc(N2CCN(Cc3ccccc3)CC2)[nH]c1=O 1.06
COc1ccc(CN2CC(C(=O)NCCN3CCN(c4ccccc4F)CC3)CC2=O)cc1 (stereo unspecified) 1.08
COc1ccc(-n2nc3c(c2NC(=O)Cc2cccc(C)c2)CS(=O)C3)cc1 (stereo unspecified) 1.15
O=C(NCc1ccco1)c1cc(-c2cccnc2)nc2ccc(Cl)cc12 1.17
CC1CCN(C(=O)CSc2ccc3nnc(-c4cccc(F)c4)n3n2)CC1 1.4
Cc1cccc(N=C2NC(=O)CS2)c1C 1.01
O=C(C1CCC(C(=O)N2CCCC2)CC1)N1CCCC1 (stereo unspecified) 1.02
Cc1ccc2[nH]c3c(c2c1)CN(C(=O)CN1CCN(c2ccccc2)CC1)CC3 1.21
O=[n+]1c2c(n([O-])c3cc(Br)ccc31)CCC2 1.07
O=c1c2cc3c(=O)n(CC4CCCO4)c(=O)c3cc2c(=O)n1CC1CCCO1 (stereo unspecified) 1.07
COc1cc(-c2nc(-c3ccncc3)no2)cc(OC)c1OC 1.03
COc1ccc(OC)c(-n2cc3c(=O)n(C)c(=O)n(C)c3c2)c1 1.3
O=C(NC1CCCC1)c1ccc(Br)s1 1.08
O=C(CSc1nnc(Cc2ccccc2)n1-c1ccccc1)N1CCOCC1 1.04
COCCn1nnnc1CN1CCC(NC(=O)Nc2cccc(OC)c2)CC1 1.05
CCOC(=O)c1c(NC(=O)c2cccs2)sc(C)c1C 1.74
CCOC(=O)N1CCN(C(=O)CSc2ccc(Cl)cc2)CC1 1.07
Cn1cccc1Cc1nnc(SCC(=O)NCCc2ccccc2)n1-c1ccc(F)cc1 1.12
CCCCOc1ccc(-c2ncc(C(=O)OCC)c(N)n2)cc1 1.17
CCOC(=O)c1oc2ccccc2c1NC(=O)c1cccs1 1.25
COc1ccc(S(=O)(=O)N2CCCC2)c(C)c1C 1.06
CC1(C)CN=C(N2CCN(c3ncnc4sc5c(c34)CCCC5)CC2)S1 1.03
O=C(Nc1ccncc1)c1cc2ccccc2o1 1.02
Cc1ccc(C)c(NC(=O)CSc2nnc(Cc3cccn3C)n2-c2ccc(F)cc2)c1 1.08
Cc1cc(C)nc(N(C#N)CC(=O)Nc2ccccc2)n1 1.1
COCCNC(=O)CSc1nc2c(n1-c1ccccc1)CCCC2 1.16
CCOC(=O)CSc1nnc(NC(=O)c2cccc(S(=O)(=O)N3CCCC3)c2)s1 1.07
COc1ccc(C(=O)c2oc3ccc(Br)cc3c2NC(C)=O)cc1 1.11
Cc1cc(C)nc(N2CCN(c3ncnc4c3oc3ccccc34)CC2)n1 1.27
Cn1cccc1C1(C(F)(F)F)NCCNC1=O (stereo unspecified) 1.11
c1coc(CNc2ncnc3ccccc23)c1 1.1
CCCC(=O)N1c2ccccc2NC2=C(C(=O)CCC2)C1c1ccc(F)cc1 (stereo unspecified) 1.08
Cc1cc(/C=N/n2cnnc2)c(C)n1-c1ccc2ncccc2c1 1.05
Cn1c(=O)c2c(nc(CN3CCOCC3)n2Cc2ccccc2)n(C)c1=O 1.04
CC(C)C(c1nnnn1C1CCCC1)N1CCN(c2ccccc2F)CC1 (stereo unspecified) 1.02
Cc1ccc(CCn2c3c(c4ccccc42)CN(C)CC3)cn1 1.12
COc1ccc(C2/C(=C(/O)c3ccc(OC(C)C)cc3)C(=O)C(=O)N2CCCN2CCOCC2)cc1 (stereo unspecified) 1.01
Cc1cc(C)c2c(c1)cc(C)c1nnc(SCC(=O)Nc3cc(C)on3)n12 1.09
Cn1c2c(c(=O)n(C)c1=O)C(c1ccc(O)cc1)Nc1ccccc1O2 (stereo unspecified) 1.08
COc1ccc(OCc2ccc(-c3nc4ccccc4c(=O)n3N)o2)cc1 1.1
O=C(Nc1ccncc1)c1c(F)cccc1F 1.11
CCOc1ccc(C2C(C(=O)NC)=C(C)Nc3nc4ccccc4n32)cc1OC (stereo unspecified) 1.15
O=C(NC12CC3CC(CC(C3)C1)C2)N1CCCC(CO)C1 (stereo unspecified) 1.11
C=CCSC1=C(C#N)C(c2cc(Br)c(O)c(OC)c2)CC(=O)N1 (stereo unspecified) 1.07
O=C(COc1ccccc1)NCc1ccc2c(c1)OCO2 1.08
COc1ccc(NC(=O)CN2CCN(S(=O)(=O)c3ccc(F)cc3)CC2)cc1Cl 1.01
Cc1ccc2oc(=O)c3cnn(CC(=O)N4CCCCCC4)c3c2c1 1.04
COc1ccc(-c2nnc(SCC(=O)c3cccs3)o2)c(OC)c1 1.12
CCCSC1=C(C#N)C(c2ccccc2C)C(C(=O)OC)C(=O)N1 (stereo unspecified) 1.13
CCN(Cc1cc2cc(C)ccc2[nH]c1=O)S(=O)(=O)c1ccccc1 1.54
Cc1ccc(-n2ncc3c(N4CCN(c5ccc(F)cc5)CC4)ncnc32)c(C)c1 1
CCOC(=O)c1cc(NC(=O)SCC(=O)O)c(C)nc1C 1.15
Cc1cccc(Cn2c(SCCO)nc3c2c(=O)n(C)c(=O)n3C)c1 0.95
CCOc1ccc2nc(N3CCCN(C(=O)Nc4ccccc4C)CC3)c(C#N)cc2c1 1.7
CSc1nnc(-c2ccncc2)n1CCCN1CCCC1=O 0.81
CO/N=C(\C(=O)N[C@@H]1C(=O)N2C(C(=O)O)=C(COC(C)=O)CS[C@H]12)c1csc(N)n1 (stereo in doubt) 1.08
Cc1nn(Cc2ccccc2)c(Cl)c1C(=O)OC1CCOC1=O (stereo unspecified) 1.07
Cn1c(CNc2nc(-c3ccccc3)cs2)nnc1SCC(=O)c1ccccc1 1.05
CC(C)Cc1nc(N2CCOCC2)c(C#N)c2c1CCC2 1.97
O=C1CCCc2c1[nH]c1ccc(Br)cc21 1.13
CS(=O)(=O)N1CCN(C(=O)c2cc3ccccc3oc2=O)CC1 1.14
CCOc1ccc(CNC(=O)C2CCC(=O)N2C2CCCC2)cc1OC (stereo unspecified) 1.07
Cc1ccc(N2CCN(S(=O)(=O)N(C)C)CC2)cc1Cl 1.11
CS(=O)(=O)N(CC(=O)NCc1ccco1)c1ccc2c(c1)OCO2 1.14
CC(C)CNC(=O)C1CCCN(S(=O)(=O)c2ccc(-n3cnnn3)cc2)C1 (stereo unspecified) 1.07
CCOc1c(OC)cc(C2C(C#N)=C(N)Oc3n[nH]c(-c4ccncc4)c32)cc1OC (stereo unspecified) 1.13
CC1CN(C2CCN(C(=O)COc3ccccc3)CC2)CC(C)O1 (stereo unspecified) 1.1
CCN(CC)c1ccc2oc(=O)c(C)nc2c1 0.59
COc1ccc(C2CC(=O)C=C(NCC3CCCO3)C2)cc1 (stereo unspecified) 1.07
CCN(CC)CCNC(=O)C1c2ccccc2C(=O)N(C)C1c1cn(C)c2ccccc12 (stereo unspecified) 1.07
